In PubChem BioAssay (NCATS):
Several values for one entry are separate records, joined by “and”; a condition that tells them apart may be missing. Equal values may be shown once. Results filed as inconclusive are left out. Entries that show only a call come without a potency. Activity calls are given as the source filed them. Unless noted, the call rests on the fitted dose curve; in most records, active means well fitted curve in the direction sought with a large enough effect; inconclusive means small, poorly fitted or top-dose-only effect, or another doubt; inactive means no such curve, though single readings can be large; an effect the other way counts as inactive or inconclusive.

Columns and labels:
[1] = target: Thioredoxin reductase 1, cytoplasmic (Rattus norvegicus) (UniProt O89049); test: qHTS Assay for Substrates of Mammalian Selenoprotein Thioredoxin Reductase 1 (TrxR1) (AID 488772);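 further: NADPH fluorescence in the first read after selenite addition and not the 8 min delta; series mostly up to about 57 µM; a drop in NADPH fluorescence below the no-compound background marks a TrxR1 substrate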
Outline: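 Quantitative HTS in Tris-HCl buffer at pH 7.5 with EDTA and Tween-20, using rat TrxR1, 400 uM NADPH and 400 uM selenite (final). A fall in initial NADPH fluorescence relative to background marked substrate behaviour.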

[2] = target: Thioredoxin reductase 1, cytoplasmic (Rattus norvegicus) (UniProt O89049); test: qHTS Assay for Inhibitors of Mammalian Selenoprotein Thioredoxin Reductase 1 (TrxR1) (AID 488773); conditions: Potency: inhibition;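 further: drop in NADPH fluorescence over an 8 min run after selenite addition; series mostly up to about 57 µM; nearly all actives have a fitted effect of over 40% in size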
Outline: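 Steps: enzyme (90 nM) plus NADPH (400 uM final), 5 min at ~22 deg C; compound added, 15 min; selenite (400 uM final) added; fluorescence followed for 8 min. Concentration-response curves derived from the normalized delta values.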

[3] = target: Flap endonuclease 1 (Homo sapiens) (UniProt P39748); test: qHTS Validation Assay for the Inhibitors of Human Flap endonuclease 1 (FEN1) (AID 488816); further: potency means the concentration at half of the fitted maximal effect
Outline: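 Human FEN1 (10 nM) preincubated 15 min at room temperature with compounds, then flap DNA substrate added at 50 nM final. Fluorescence read at 0 and 15 min; concentration-response fitted with four-parameter Hill equation.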

[4] = target: M-phase phosphoprotein 8 (Homo sapiens) (UniProt Q99549); test: qHTS Validation Assay for Inhibitors for MPP8 Chromodomain Interactions with Methylated Histone Tails (AID 488949); further: nearly all actives have a fitted effect of over 55% in size; further: potency means the concentration at half of the fitted maximal effect
M-phase phosphoprotein 8 (Homo sapiens), sequence (Q99549 whole entry, looked up): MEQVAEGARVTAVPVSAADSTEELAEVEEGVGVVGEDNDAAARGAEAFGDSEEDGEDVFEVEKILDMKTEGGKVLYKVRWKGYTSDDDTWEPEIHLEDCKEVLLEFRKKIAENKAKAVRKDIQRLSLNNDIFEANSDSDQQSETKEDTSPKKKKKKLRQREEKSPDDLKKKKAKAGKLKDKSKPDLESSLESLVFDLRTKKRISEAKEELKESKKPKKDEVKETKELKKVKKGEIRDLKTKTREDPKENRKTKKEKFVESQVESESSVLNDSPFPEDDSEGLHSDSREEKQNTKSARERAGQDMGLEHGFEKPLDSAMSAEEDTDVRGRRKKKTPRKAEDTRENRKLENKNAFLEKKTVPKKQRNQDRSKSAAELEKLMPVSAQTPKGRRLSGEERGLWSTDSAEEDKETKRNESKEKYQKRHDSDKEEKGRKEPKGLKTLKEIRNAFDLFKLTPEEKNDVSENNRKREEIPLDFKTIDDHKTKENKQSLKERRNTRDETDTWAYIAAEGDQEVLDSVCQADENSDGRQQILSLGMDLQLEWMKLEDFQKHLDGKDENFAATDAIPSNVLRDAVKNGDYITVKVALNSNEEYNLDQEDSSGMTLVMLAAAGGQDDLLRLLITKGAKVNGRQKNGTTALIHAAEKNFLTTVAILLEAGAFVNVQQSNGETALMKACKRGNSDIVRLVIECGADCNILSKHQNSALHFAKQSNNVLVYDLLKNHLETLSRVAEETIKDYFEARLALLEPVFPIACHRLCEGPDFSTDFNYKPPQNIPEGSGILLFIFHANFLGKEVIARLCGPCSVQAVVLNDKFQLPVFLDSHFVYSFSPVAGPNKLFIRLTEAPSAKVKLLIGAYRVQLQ
Outline: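 AlphaScreen read-out: streptavidin donor and nickel chelate acceptor beads (final 10 ug/mL), 30 min in the dark at RT. Complex of 50 nM MPP8 and 50 nM b-H3(1-18)K9me3 peptide had been exposed to compounds for 30 min beforehand.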

[5] = target: Chromobox protein homolog 1 (Homo sapiens) (UniProt P83916); test: qHTS Validation Assay for Inhibitors of HP1-beta Chromodomain Interactions with Methylated Histone Tails (AID 488953); further: nearly all actives have a fitted effect of over 50% in size; further: potency means the concentration at half of the fitted maximal effect
Chromobox protein homolog 1 (Homo sapiens), sequence (P83916 whole entry, looked up): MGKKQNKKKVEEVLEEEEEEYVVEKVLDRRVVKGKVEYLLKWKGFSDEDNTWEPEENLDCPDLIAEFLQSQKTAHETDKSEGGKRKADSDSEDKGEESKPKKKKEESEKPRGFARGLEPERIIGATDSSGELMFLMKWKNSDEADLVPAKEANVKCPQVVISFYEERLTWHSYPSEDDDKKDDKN
Outline: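 HP1-beta (50 nM) was preincubated 30 min at room temperature with biotinylated H3(1-18)K9me3 peptide (50 nM) in PBS pH 7.4, 0.01% Tween-20, then with compounds 30 min. AlphaScreen signal was read after streptavidin donor/nickel chelate acceptor beads (10 ug/mL final).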

[6] = target: Methanococcus maripaludis chaperonin (MmCpn) (UniProt Q6LX38); test: High-Throughput Screening for Modulators of Cytosolic Chaperonin Activity: MmCpn Primary Screen (AID 488978);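 further: 50 nM MmCpn enzyme hydrolysing 30 µM ATP at 37 °C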
Methanococcus maripaludis chaperonin (MmCpn), sequence (Q6LX38 1-543): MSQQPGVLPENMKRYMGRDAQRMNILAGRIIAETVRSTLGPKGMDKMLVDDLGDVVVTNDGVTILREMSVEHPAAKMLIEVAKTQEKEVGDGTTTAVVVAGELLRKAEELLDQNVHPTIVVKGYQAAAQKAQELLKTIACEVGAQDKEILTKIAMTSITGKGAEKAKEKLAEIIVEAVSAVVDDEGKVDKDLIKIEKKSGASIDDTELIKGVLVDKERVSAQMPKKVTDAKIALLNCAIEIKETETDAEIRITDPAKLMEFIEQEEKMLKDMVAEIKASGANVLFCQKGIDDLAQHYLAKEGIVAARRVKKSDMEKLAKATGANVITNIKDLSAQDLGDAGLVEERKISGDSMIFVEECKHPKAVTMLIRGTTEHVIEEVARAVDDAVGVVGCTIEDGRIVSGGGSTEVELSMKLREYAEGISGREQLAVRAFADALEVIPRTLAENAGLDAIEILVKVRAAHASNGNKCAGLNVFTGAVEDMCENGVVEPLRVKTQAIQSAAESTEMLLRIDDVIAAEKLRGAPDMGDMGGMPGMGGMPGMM
Outline: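 ADP formation read by HTRF Transcreener, 665/590 nm emission after 320 nm excitation. Enzyme: archaeal chaperonin at 50 nM final; substrate ATP 30 uM final; 10 min, 37C, after 5 min compound preincubation at RT.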

[7] = target: D(1A) dopamine receptor (Homo sapiens) (UniProt P21728); test: HTS Assay for Allosteric Agonists of the Human D1 Dopamine Receptor: Primary Screen for Agonists (AID 488981)
D(1A) dopamine receptor (Homo sapiens), sequence (P21728 whole entry, looked up): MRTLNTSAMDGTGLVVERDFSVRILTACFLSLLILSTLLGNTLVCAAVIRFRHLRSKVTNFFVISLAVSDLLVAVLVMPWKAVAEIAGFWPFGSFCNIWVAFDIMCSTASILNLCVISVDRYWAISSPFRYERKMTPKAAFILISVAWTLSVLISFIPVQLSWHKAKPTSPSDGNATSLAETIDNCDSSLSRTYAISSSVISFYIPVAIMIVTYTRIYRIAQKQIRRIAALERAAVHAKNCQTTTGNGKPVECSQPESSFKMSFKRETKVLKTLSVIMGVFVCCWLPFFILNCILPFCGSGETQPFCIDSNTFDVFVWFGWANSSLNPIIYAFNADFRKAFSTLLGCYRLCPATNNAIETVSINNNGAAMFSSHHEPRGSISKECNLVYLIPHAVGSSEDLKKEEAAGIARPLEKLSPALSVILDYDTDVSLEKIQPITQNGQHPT
Outline: (§1)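 Tetracycline-induced HEK293 Trex D1 cells with forced coupling to calcium, loaded with no-wash calcium dye; kinetic fluorescence read 180 s after compound addition for agonism, then a further 180 s after an EC20 dopamine challenge for potentiation.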

[8] = target: D(1A) dopamine receptor (Homo sapiens) (UniProt P21728); test: HTS Assay for Allosteric Agonists of the Human D1 Dopamine Receptor: Primary Screen for Potentiators (AID 488982); further: potency means the concentration at half of the fitted maximal effect
Outline: as §1

[9] = target: D(1A) dopamine receptor (Homo sapiens) (UniProt P21728); test: HTS Assay for Allosteric Agonists of the Human D1 Dopamine Receptor: Primary Screen for Antagonists (AID 488983);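 further: calcium flux response to an EC80 dopamine challenge measured with no-wash dye; nearly all actives have a fitted effect of over 65% in size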; further: potency means the concentration at half of the fitted maximal effect
Outline: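 Tetracycline-induced HEK293 T-REx cells expressing force-coupled D1 were plated overnight at 30 C, dye-loaded for calcium, and read kinetically. Compounds were pinned in, then an EC80 dopamine challenge followed after 180 s to reveal antagonism.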

[10] = Validation screen for small molecules that induce genotoxicity in human embryonic kidney (HEK293T) cells expressing luciferase-tagged ELG1 (AID 493106); further: potency means the concentration at half of the fitted maximal effect
Outline: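 HEK293T cells expressing luciferase-tagged ELG1 were exposed to compound or DMSO vehicle for 16 hr at 37 °C, 5% CO2. Genotoxic stress raises ELG1 levels, so increased luciferase signal after ONE-Glo addition and 30 min at room temperature marks hits.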

[11] = target: ATPase family AAA domain-containing protein 5 (Homo sapiens) (UniProt Q96QE3); test: Validation screen for small molecules that inhibit ELG1-dependent DNA repair in human embryonic kidney (HEK293T) cells expressing luciferase-tagged ELG1 (AID 493107);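 further: cells co-treated with the DNA-damaging agent 5-fluorouridine alongside compound; series mostly up to about 46 µM; inhibitors lower the ELG1-luciferase luminescence signal; nearly all actives have a fitted effect of over 70% in size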
Outline: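 HEK293T cells expressing luciferase-tagged ELG1 were co-treated with 5-fluorouridine and compound or DMSO for 16 hr at 37 °C, 5% CO2. Luciferase activity was then read with ONE-Glo after 30 min at room temperature; suppressed signal indicates blocked ELG1 function.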

[12] = Nrf2 qHTS screen for inhibitors: Validation (AID 493153; active means well fitted inhibition curve with a large enough effect in the main read-out, with a control signal flat, not every such curve was filed as active); conditions: Potency: luciferase luminescence; viability change: measured here: cytotoxicity max response
Outline: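 A549 cells carrying an ARE-driven firefly luciferase reporter, in 5% FBS OPTI-MEM, were treated with compounds in concentration-response for 18-24 h at 37°C. Viability was read by CellTiter-Fluor fluorescence, then Nrf2 activity by luciferase luminescence.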

[13] = qHTS for Inhibitors of Cell Surface uPA Generation: Validation Assay (AID 493164);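 further: RAW 264.7 macrophage cells exposed to compound for 18 h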
Outline: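 RAW 264.7, 4000 cells/well, o/n plating; cpd 7-pt 1:5 dilution 2.45 nM–38.3 uM final; 18 h, 37 C/5% CO2; ATP-Lite, 5 s luminescence exposure.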

[14] = target: ATP-dependent 6-phosphofructokinase (Trypanosoma brucei brucei) (UniProt O15648); test: qHTS Assay to Find Inhibitors of T. brucei phosphofructokinase: hit validation (AID 492961); further: series mostly up to about 51 µM
ATP-dependent 6-phosphofructokinase (Trypanosoma brucei brucei), sequence (O15648 whole entry, looked up): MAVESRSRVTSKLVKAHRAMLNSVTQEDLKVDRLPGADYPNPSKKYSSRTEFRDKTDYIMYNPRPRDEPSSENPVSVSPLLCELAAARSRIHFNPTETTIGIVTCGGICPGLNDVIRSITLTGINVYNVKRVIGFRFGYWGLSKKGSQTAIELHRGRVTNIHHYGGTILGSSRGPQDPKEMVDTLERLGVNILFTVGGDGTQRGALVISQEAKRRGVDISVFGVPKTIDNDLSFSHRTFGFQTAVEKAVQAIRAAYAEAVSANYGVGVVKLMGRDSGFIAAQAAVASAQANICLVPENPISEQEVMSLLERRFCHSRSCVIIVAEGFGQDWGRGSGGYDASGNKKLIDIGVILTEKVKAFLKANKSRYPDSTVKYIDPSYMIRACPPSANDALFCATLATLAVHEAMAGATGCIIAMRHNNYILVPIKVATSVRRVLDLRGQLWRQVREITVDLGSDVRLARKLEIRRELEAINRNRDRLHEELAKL
Outline: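 Luminescence from ADP-Glo reports ADP generated as T. brucei PFK (1.25 nM) phosphorylates 0.5 mM fructose-6-phosphate using 0.1 mM ATP. Reactions ran 45 min at room temperature, pH 8.0.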

[15] = target: Thyrotropin receptor (Homo sapiens) (UniProt P16473); test: qHTS Assay for Antagonists of the Thyroid Stimulating Hormone Receptor (AID 488980); further: series mostly up to about 58 µM
Thyrotropin receptor (Homo sapiens), sequence (P16473 whole entry, looked up): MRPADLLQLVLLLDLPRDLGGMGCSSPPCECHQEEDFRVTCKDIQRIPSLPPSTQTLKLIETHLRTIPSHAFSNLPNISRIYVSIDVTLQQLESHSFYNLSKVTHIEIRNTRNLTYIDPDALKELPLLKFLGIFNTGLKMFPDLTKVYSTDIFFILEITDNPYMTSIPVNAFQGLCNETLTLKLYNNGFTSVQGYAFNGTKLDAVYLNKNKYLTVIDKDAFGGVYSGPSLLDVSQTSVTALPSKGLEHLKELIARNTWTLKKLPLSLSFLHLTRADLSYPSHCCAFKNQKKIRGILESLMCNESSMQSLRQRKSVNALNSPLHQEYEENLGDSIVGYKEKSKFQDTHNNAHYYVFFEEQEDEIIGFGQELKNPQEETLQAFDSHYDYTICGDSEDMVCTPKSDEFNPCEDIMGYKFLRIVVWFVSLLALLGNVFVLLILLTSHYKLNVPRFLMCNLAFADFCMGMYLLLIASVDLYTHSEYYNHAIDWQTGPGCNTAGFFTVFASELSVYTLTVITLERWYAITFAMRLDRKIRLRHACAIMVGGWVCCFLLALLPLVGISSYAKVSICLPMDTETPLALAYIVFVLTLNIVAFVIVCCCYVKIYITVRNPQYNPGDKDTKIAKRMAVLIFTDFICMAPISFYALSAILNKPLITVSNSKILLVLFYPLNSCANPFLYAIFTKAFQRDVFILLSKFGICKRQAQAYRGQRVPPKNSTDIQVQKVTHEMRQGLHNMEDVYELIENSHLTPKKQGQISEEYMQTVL
Outline: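 TSHR-HEK293 cells; 70 uM RO 20-1724 PDE inhibitor; compound + EC80 TSH (4 nM final); anti-cAMP cryptate antibody/cAMP-d2 in lysis buffer, 30 min RT; HTRF 665/620 nm read.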

[16] = target: Thyrotropin-releasing hormone receptor (Homo sapiens) (UniProt P34981); test: qHTS for Small Molecule Agonists and Allosteric Enhancers of Human TRH Receptor: Validation Screen for Agonists (AID 493127;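 active means calcium activation more than 3 SD above the typical response in the agonist read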;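 further: intracellular calcium rise by fluo-8 fluorescence before TRH EC20 addition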); conditions: TRH receptor agonist cell assay; at 2 µM; stronger effect = higher value
Thyrotropin-releasing hormone receptor (Homo sapiens), sequence (P34981 whole entry, looked up): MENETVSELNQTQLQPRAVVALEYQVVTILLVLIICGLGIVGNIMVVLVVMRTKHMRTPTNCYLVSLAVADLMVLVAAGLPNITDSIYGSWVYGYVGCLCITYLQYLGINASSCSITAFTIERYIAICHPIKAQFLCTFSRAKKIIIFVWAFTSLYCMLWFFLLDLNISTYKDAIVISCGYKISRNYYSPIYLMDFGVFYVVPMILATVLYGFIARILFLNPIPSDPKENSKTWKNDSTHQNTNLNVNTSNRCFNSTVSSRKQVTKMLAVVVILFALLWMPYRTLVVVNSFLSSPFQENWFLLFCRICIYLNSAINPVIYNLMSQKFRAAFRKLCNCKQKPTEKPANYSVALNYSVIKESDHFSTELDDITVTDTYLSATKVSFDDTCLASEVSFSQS
Outline: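 TRHR-expressing cells were plated overnight in serum-containing medium, then loaded with fluo-8 calcium dye at room temperature for 30 min–1.5 h. After a 10 s baseline, compound was pin-transferred and calcium fluorescence (ex 480/em 530) read kinetically for agonist response.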

[17] = target: Galactokinase (Homo sapiens) (UniProt P51570); test: qHTS Validation Assay for Inhibitors of Human Galactokinase (GALK) (AID 493189)
Galactokinase (Homo sapiens), sequence (P51570 whole entry, looked up): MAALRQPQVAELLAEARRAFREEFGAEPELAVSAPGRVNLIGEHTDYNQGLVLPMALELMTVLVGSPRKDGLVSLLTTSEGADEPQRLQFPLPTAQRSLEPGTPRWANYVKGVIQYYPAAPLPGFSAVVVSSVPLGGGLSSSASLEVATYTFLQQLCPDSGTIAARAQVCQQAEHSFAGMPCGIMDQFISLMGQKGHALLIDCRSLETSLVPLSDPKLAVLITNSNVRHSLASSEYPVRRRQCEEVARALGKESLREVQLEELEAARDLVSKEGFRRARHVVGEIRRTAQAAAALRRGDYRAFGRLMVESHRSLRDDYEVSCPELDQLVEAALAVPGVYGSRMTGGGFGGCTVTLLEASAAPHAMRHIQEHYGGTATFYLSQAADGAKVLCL
Outline: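 Luminescence from leftover ATP (Kinase-Glo Plus, 10 min) served as read-out after a 1 h room-temperature reaction of 5 nM GALK, 100 uM galactose and 35 uM ATP at pH8.0.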

[18] = target: Transient receptor potential cation channel subfamily V member 1 (Homo sapiens) (UniProt Q8NER1); test: HTS Assay for Compounds that Act as Enhancers of the Vanilloid Receptor 1 (AID 488979)
Transient receptor potential cation channel subfamily V member 1 (Homo sapiens), sequence (Q8NER1 whole entry, looked up): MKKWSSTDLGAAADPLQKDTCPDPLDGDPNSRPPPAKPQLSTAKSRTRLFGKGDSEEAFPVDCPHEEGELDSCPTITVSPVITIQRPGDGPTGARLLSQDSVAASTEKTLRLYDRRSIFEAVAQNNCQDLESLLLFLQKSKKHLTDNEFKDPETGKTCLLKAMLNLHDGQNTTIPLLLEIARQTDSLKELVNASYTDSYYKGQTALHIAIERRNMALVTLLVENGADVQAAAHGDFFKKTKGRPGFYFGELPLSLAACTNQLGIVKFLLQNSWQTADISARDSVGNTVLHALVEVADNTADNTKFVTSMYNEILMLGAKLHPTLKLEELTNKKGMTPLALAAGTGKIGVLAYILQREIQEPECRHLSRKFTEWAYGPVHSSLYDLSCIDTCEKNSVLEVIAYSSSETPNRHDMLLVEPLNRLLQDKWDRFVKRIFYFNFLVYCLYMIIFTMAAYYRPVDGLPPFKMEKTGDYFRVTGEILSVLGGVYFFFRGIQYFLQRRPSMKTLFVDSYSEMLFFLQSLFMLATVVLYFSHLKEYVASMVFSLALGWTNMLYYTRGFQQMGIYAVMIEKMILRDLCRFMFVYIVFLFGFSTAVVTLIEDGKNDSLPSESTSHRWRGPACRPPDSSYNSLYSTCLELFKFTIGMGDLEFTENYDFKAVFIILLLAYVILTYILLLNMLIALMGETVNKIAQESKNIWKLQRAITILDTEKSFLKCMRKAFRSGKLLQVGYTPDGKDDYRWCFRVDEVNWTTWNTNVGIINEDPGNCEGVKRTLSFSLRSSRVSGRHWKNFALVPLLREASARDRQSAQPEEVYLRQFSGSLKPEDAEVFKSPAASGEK
Outline: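 TRPV1 cells loaded with Fluo-8 calcium dye; compound added and Ca2+ signal (ex 480/em 520 nm) followed 3 min, then capsaicin at EC20 added and read 2 more min to detect enhancement.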

COc1cc2nc(N(C)CCCNC(=O)C3CCCO3)nc(N)c2cc1OC (stereo unspecified)
outcome [1]: inactive
Potency [2]: inactive
Potency [3]: inactive
Potency [4]: inactive
Potency [5]: inactive
outcome [6]: inactive
Potency [7]: inactive
Potency [8]: inactive
Potency [9]: inactive
Potency [10]: inactive
Potency [11]: inactive
Potency [12]: inactive
viability change [12]: -7.87%
outcome [13]: inactive

CC#C[C@]1(O)CC[C@H]2[C@@H]3CCC4=CC(=O)CCC4=C3[C@@H](c3ccc(N(C)C)cc3)C[C@@]21C
outcome [1]: inactive
Potency [2]: inactive
Potency [3]: inactive
Potency [4]: 11.9 µM (active)
Potency [5]: 25.1 µM (active)
outcome [6]: inactive
Potency [7]: inactive
Potency [8]: 2.31 µM (active)
Potency [9]: inactive
Potency [14]: inactive
Potency [10]: inactive
outcome [13]: inactive

OCCN1CCN(CCCN2c3ccccc3Sc3ccc(C(F)(F)F)cc32)CC1
outcome [1]: inactive
Potency [2]: inactive
Potency [3]: inactive
outcome [6]: inactive
outcome [15]: inactive
Potency [7]: inactive
Potency [10]: inactive
activation [16]: 1.88% (inactive)
outcome [13]: inactive
Potency [17]: inactive

COC(=O)Nc1nc2ccc(C(=O)c3cccs3)cc2[nH]1
outcome [1]: inactive
Potency [2]: inactive
Potency [4]: inactive
Potency [5]: inactive
outcome [6]: inactive
outcome [18]: inactive
outcome [15]: inactive
Potency [7]: inactive
Potency [8]: inactive
Potency [9]: inactive
Potency [10]: 2.31 µM (active)
Potency [12]: inactive
viability change [12]: -18.1%
outcome [13]: inactive
Potency [17]: inactive

Clc1ccc2c(c1)C(N1CCNCC1)=Nc1ccccc1O2
outcome [1]: inactive
Potency [2]: inactive
Potency [3]: inactive
Potency [4]: inactive
outcome [6]: inactive
outcome [15]: inactive
Potency [8]: inactive
Potency [10]: inactive
Potency [11]: inactive
activation [16]: 4.19% (inactive)
outcome [13]: inactive
Potency [17]: inactive

CN1CCC(=C2c3ccccc3C=Cc3ccccc32)CC1
outcome [1]: inactive
Potency [2]: inactive
Potency [4]: inactive
outcome [15]: inactive
Potency [7]: inactive
Potency [8]: inactive
Potency [10]: inactive
Potency [11]: inactive
Potency [12]: inactive
viability change [12]: 17%
outcome [13]: inactive
Potency [17]: inactive

O=C1Cc2cc(CCN3CCN(c4nsc5ccccc45)CC3)c(Cl)cc2N1
outcome [1]: inactive
Potency [2]: inactive
Potency [3]: inactive
Potency [4]: inactive
outcome [6]: inactive
Potency [7]: inactive
Potency [8]: inactive
Potency [10]: inactive
outcome [13]: inactive

COc1ccccc1OCCNCC(O)COc1cccc2[nH]c3ccccc3c12 (stereo unspecified)
outcome [1]: inactive
Potency [2]: inactive
Potency [3]: inactive
Potency [4]: inactive
outcome [6]: inactive
Potency [7]: inactive
Potency [8]: inactive
Potency [9]: 8.91 µM (active)
Potency [14]: inactive
Potency [10]: inactive
Potency [12]: inactive
viability change [12]: -0.159%
outcome [13]: inactive

Cc1ccc(-c2cc(C(F)(F)F)nn2-c2ccc(S(N)(=O)=O)cc2)cc1
Potency [14]: inactive

CC[C@@]1(O)C(=O)OCc2c1cc1n(c2=O)Cc2cc3c(CN(C)C)c(O)ccc3nc2-1
Potency [14]: inactive

CN1CCN(CCCN2c3ccccc3Sc3ccc(Cl)cc32)CC1
outcome [1]: inactive
Potency [2]: inactive
Potency [3]: inactive
Potency [4]: 25.1 µM (active) and 15 µM (active)
Potency [5]: 31.6 µM (active)
outcome [6]: inactive
outcome [15]: inactive
Potency [7]: inactive
Potency [8]: inactive
Potency [10]: inactive
Potency [11]: inactive
outcome [13]: inactive
Potency [17]: inactive

CC(=O)OCC(CCn1cnc2cnc(N)nc21)COC(C)=O
Potency [14]: inactive

C[C@H]1c2cccc(O)c2C(O)=C2C(=O)[C@]3(O)C(O)=C(C(N)=O)C(=O)[C@@H](N(C)C)[C@@H]3[C@@H](O)[C@@H]21
outcome [1]: inactive
Potency [2]: inactive
Potency [3]: 23.8 µM (active)
Potency [4]: inactive
outcome [6]: inactive
Potency [7]: inactive
Potency [9]: inactive
Potency [10]: inactive
Potency [11]: inactive
outcome [13]: inactive

O=c1[nH]cc(F)c(=O)[nH]1
outcome [1]: inactive
Potency [2]: inactive
Potency [4]: inactive
Potency [5]: inactive
outcome [6]: inactive
outcome [18]: inactive
outcome [15]: inactive
Potency [7]: inactive
Potency [8]: inactive
Potency [9]: inactive
Potency [11]: inactive
activation [16]: 0.812% (inactive)
outcome [13]: inactive
Potency [17]: inactive

Cc1cn([C@H]2C[C@H](N=[N+]=[N-])[C@@H](CO)O2)c(=O)[nH]c1=O
outcome [1]: inactive
Potency [2]: inactive
Potency [3]: inactive
Potency [4]: inactive
Potency [5]: inactive
outcome [6]: inactive
Potency [7]: inactive
Potency [8]: inactive
Potency [9]: inactive
Potency [14]: inactive
Potency [12]: inactive
viability change [12]: 8.03%
outcome [13]: inactive

CC(C)(C)C(=O)Oc1ccc(S(=O)(=O)Nc2ccccc2C(=O)NCC(=O)O)cc1
Potency [14]: inactive

CCOC(=O)c1ncn2c1CN(C)C(=O)c1cc(F)ccc1-2
Potency [2]: inactive
Potency [4]: inactive
Potency [5]: inactive
outcome [6]: inactive
outcome [15]: inactive
Potency [7]: inactive
Potency [8]: inactive
Potency [9]: inactive
Potency [10]: inactive
Potency [12]: inactive
viability change [12]: 2.56%
outcome [13]: inactive
Potency [17]: inactive

CN(C)C(=N)N=C(N)N
Potency [14]: inactive

CN1CCN(C2=Nc3cc(Cl)ccc3Nc3ccccc32)CC1
Potency [2]: inactive
outcome [6]: inactive
outcome [15]: inactive
Potency [10]: inactive
activation [16]: 3.31% (inactive)
Potency [12]: inactive
viability change [12]: -10.5%
outcome [13]: inactive
Potency [17]: inactive

Nc1c2c(nc3ccccc13)CCCC2
Potency [2]: inactive
Potency [3]: inactive
Potency [4]: inactive
Potency [5]: inactive
outcome [6]: inactive
outcome [18]: inactive
outcome [15]: inactive
Potency [7]: inactive
Potency [8]: inactive
Potency [9]: inactive
Potency [10]: inactive
activation [16]: 1.31% (inactive)
Potency [12]: inactive
viability change [12]: -3.66%
outcome [13]: inactive
Potency [17]: inactive

CS(=O)(=O)CCNCc1ccc(-c2ccc3ncnc(Nc4ccc(OCc5cccc(F)c5)c(Cl)c4)c3c2)o1
Potency [14]: inactive
